This is an account of results in PubChem BioAssay AID1508622 (National Center for Advancing Translational Sciences (NCATS), 2021).

Activity calls are given as the source filed them. Entries that show only a call come without a potency. Calls follow the shape of the dose curve; as a rule, active = well fitted activation curve with a large enough effect; inconclusive = small, poorly fitted or top-dose-only effect; inactive = no such curve, though single readings can be large or run the other way.
Potency is read from the fitted curve at half-maximal effect.

A short description of this assay: Confirmatory qHTS for Identification of Small Molecule Activators of Huntingtin-Antisense Promoter Activity. Conditions: HEK293 HTT-AS promoter firefly luciferase reporter, 24 h; series mostly up to 57.5 µM. The procedure, abridged:
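Activity normalized between vehicle control (0%) and zero RLU (-100%) from firefly luminescence (Dual-Glo). Compounds, up to 57.5 uM final, incubated 24 h at 37C on HEK293 reporter cells plated 24 h earlier.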
Turning to `CCc1nnc(NC(=O)c2nc(S(=O)(=O)Cc3cccc(C)c3)ncc2Cl)s1`, the Potency entry is “inactive”.

Turning to `CCOc1ccc(CCNC(=O)c2ccc(CS(=O)(=O)Cc3ccccc3Cl)o2)cc1OCC`, the Potency result was “inactive”.

`CCc1cccc(C)c1NC(=O)CCCN1C(=O)C(c2ccccc2)Oc2cccnc21` (centres undefined): the Potency entry is “inactive”.

In the case of `Cc1cccc(Nc2nc(Nc3cccc(C)c3)nc(N3CCOCC3)n2)c1`, the Potency entry is “inactive”.

In the case of `COc1ccc(C2=C(C)C(=O)N(Cc3ccc(C(=O)Nc4cccc(F)c4)cc3)S2(=O)=O)cc1`, the Potency result is “inactive”.

For the molecule `COc1ccc(NC(=O)c2ccc(-c3nc(CSc4ccccc4)c(C)o3)cc2)cc1OC`, the Potency result was “inactive”.

For `Cc1ccc(C(Nc2ccccn2)c2ccc3cccnc3c2O)cc1` (centres undefined), the Potency result is “inactive”.

Consider `COc1cc(Nc2ncc3c(n2)CCN(Cc2cc(F)cc(F)c2)C3)cc(OC)c1`, for which the Potency result was “inactive”.

In the case of `COc1ccccc1NC(=O)CSc1nnc2c(n1)[nH]c1ccccc12`, the Potency entry is “inactive”.

With `O=C(c1ccc2c(c1)CCN2S(=O)(=O)c1ccc(Cl)cc1)N1CCN(c2ccccc2F)CC1`, the Potency entry is “inactive”.

Turning to `CC(C)Oc1ccc(CNC(=O)C2CCN(C(=O)N3CCOc4ccc(Cl)cc43)CC2)cc1`, the Potency result is “inactive”.

Take `CCS(=O)(=O)c1oc(-c2ccc(F)cc2)nc1S(=O)(=O)c1ccc(Br)cc1`: the Potency result is “inactive”.

Regarding `COCCn1c2c([n+](Cc3cnccn3)c1C)C(=O)c1ccccc1C2=O`, the Potency result is “inactive”.

Regarding `N#CC[C@H](C1CCCC1)n1cc(-c2ncnc3[nH]ccc23)cn1`, the Potency result is “inactive”.

Regarding `CCc1ccc(NC(=O)c2ccc(F)c(S(=O)(=O)N3CCc4ccccc4C3)c2)cc1`, the Potency entry is “inactive”.

With `COc1ccc(NC(=O)Cn2c(=O)oc3cc(S(=O)(=O)N4CCCCCC4)ccc32)cc1OC`, the Potency result was “inactive”.

On to `Cc1cccc(N2CCN(C(=O)c3cccc(-n4c(C)nc5cccnc54)c3)CC2)c1C`, for which the Potency entry was “inactive”.

Regarding `CCCC(O)c1nc2ccccc2n1CCCCOc1ccc(OC)cc1` (centres undefined), the Potency result is “inactive”.

As to `CCN(Cc1ccccc1)C(=O)C1CCN(S(=O)(=O)c2c(C)noc2/C=C/c2ccc(C)cc2)CC1`, the Potency entry is “inactive”.

In the case of `CCc1c(C)sc2c1CCN(C(=O)Nc1ccc(F)c(Cl)c1)C2c1ccc(F)cc1` (centres undefined), the Potency entry was “inactive”.

Regarding `COc1cc(NC(=O)Cn2nc(C(F)(F)F)c3c2CCC3)cc(OC)c1OC`, the Potency result was “inactive”.

Consider `Cc1ccc(C)c(N2CCN(C(=O)C3CCN(c4nc(-c5ccc(C(C)C)cc5)no4)CC3)CC2)c1`, for which the Potency result is “inactive”.

Consider `COc1ccc(CNC(=O)c2c(Nc3ccccc3C)sc(C(=O)c3ccccc3)c2N)cc1`, for which the Potency result was “inactive”.

Turning to `O=C(Nc1ccc(Br)cc1)c1ccc(Br)c(S(=O)(=O)N2CCCCC2)c1`, the Potency result is “inactive”.

With `CCc1ccc(CNC(=O)c2cccc(-n3c(C)nc4cccnc43)c2)cc1`, the Potency entry was “inactive”.

In the case of `O=C(Nc1ccc(F)cc1F)c1ccc2c(c1)CCN2S(=O)(=O)c1ccc(Cl)cc1`, the Potency entry is “inactive”.

As for `Cc1ccc(S(=O)(=O)N(CC(=O)NCCc2ccc(Cl)cc2)c2ccccc2C)cc1`, the Potency result is “inactive”.

Consider `COc1ccccc1N1CCN(C(CNC(=O)C(=O)NCc2ccc(C)cc2)c2cccnc2)CC1` (centres undefined), for which the Potency result is “inactive”.

As for `CCC(=O)N1CCCc2cc(S(=O)(=O)N3CCC(C(=O)Nc4ccccc4CC)CC3)ccc21`, the Potency result is “inactive”.

As for `O=C(O)c1cc(-n2c(/C=C\c3ccc(F)cc3)nc3ccccc3c2=O)ccc1Cl`, the Potency entry is “inactive”.

With `CC(=O)c1ccc(NS(=O)(=O)c2ccc3[nH]c(=O)[nH]c3c2)cc1`, the Potency was 7.57 µM (active).

Take `O=C(Nc1cccc(C(=O)N2CCN(c3ccc(Cl)cc3)CC2)c1)c1nsc2ccccc12`: the Potency was 0.151 µM (active).

On to `COc1ccc(Nc2c3c(nc4ccc(NC(=O)/C=C/c5cccc(OC)c5OC)cc24)CCCC3)cc1OC`, for which the Potency result was “inactive”.

`O=C(Cn1cc(S(=O)(=O)Cc2ccccc2F)c2ccccc21)Nc1ccc(F)c(Cl)c1`: the Potency result was “inactive”.

Consider `CCC(C(=O)NCc1ccc(OC)c(OC)c1)n1nc(C)c2c(C)n(-c3ccc(C)cc3)nc2c1=O` (centres undefined), for which the Potency result was “inactive”.

In the case of `CCc1cccc(-n2nnc(S(=O)(=O)c3ccc(OC)cc3)c2C)c1`, the Potency result was “inactive”.

In the case of `O=C(NCC1CCN(Cc2ccccc2F)CC1)Nc1ccc(F)c(Cl)c1`, the Potency result is “inactive”.

`CCOc1ccc(-n2ccnc2SCC(=O)Nc2cc(C)ccc2C)cc1`: the Potency result was “inactive”.

With `COc1ccc(OC(C)C(=O)NCc2nc(-c3ccc(Cl)cc3)no2)cc1` (centres undefined), the Potency result was “inactive”.
